± gives the standard deviation of the averaged measurements. Over roughly 25,000 sequences, “ln(normalized median fluorescence intensity)” has its median near 8.9; the highest 2% begin near 10. What follows is part of a selection rich in the highest values, with near analogues and random picks from the rest.

This experiment deals with PfAP2-LT AP2 domain (GST-tagged). As to the kind of experiment: gcPBM binding intensity (ln(normalized median fluorescence intensity)); higher = stronger DNA binding. In outline: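 Binding intensity is the highest Masliner-normalised natural-log median intensity over replicate spots in either probe orientation. To obtain it, GST-tagged P. falciparum DNA-binding domains made in E. coli were incubated for 1 h on an Agilent 4 × 180k array of primer-extended double-stranded 36-bp intergenic genomic probes plus negative controls. Detection used Alexa488 anti-GST antibody with scanning at 488 nm.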
Take “ATGCAACTATATATATATATTATATGTATGAATAAT [XGTACX_negctrl_site434]”: the “gcPBM binding intensity (ln)” value came to 8.97 ± 0.28.
Regarding “TTTTTTATGATTAACACACACACAAAAAAAAAAAAA [CACACA_site4130]”, the “gcPBM binding intensity (ln)” value is 9.03 ± 0.32.
Consider “CACGCACGCACATACACACACATACACATATAAATA [CACACA_site6907]”, for which the “gcPBM binding intensity (ln)” value came to 9.72 ± 0.45.
With “CATAAATCAGCCATAACACACATACATATATACATA [CACACA_site8025]”, the “gcPBM binding intensity (ln)” value came out at 9.28 ± 0.42.
On to TACCAATAAATGAAGGTGCGTGCTTGCCTTTGCTAT, for which the “gcPBM binding intensity (ln)” value was determined as 8.95 ± 0.31.
On to “CATATGTATATGACTACACACAAGGGTGTACATATA [CACACA_site1164]”, for which the “gcPBM binding intensity (ln)” value was 9.2 ± 0.38.
For “TACATATATATAAATACACACACACCCACCTTATAA [CACACA_site9346]” the value was 9.88 ± 0.15; for “TACGGACATACTAACGGACACACGTAAGAAAAAAAA [CACACA_site602]”, 9.03 ± 0.56.
To “GTAATACCCAAACACACACACATACCCATATATATA [CACACA_site5510]” belongs 10.1 ± 0.29; to “TACAGACATACATACACACATACATACAGACATACA [CACACA_site1941]”, 9.43 ± 0.38.
Take “TTTATTTATTAATACACACACACACCCAGACAAAAT [CACACA_site4292]”: the “gcPBM binding intensity (ln)” value was determined as 10 ± 0.099.
Regarding “ATAATATTGTGGTATACACACCTTACAAAAAGGTAC [CACACA_site5582]”, the “gcPBM binding intensity (ln)” value turned out to be 8.96 ± 0.42.
As to “AAAAATATGCTTCCATGTACTTAAAAAAAAAATTTA [XGTACX_site3617]”, the “gcPBM binding intensity (ln)” value stood at 8.34 ± 0.47.
With “TATATATATATATGTACACACACACCGATAAATAAA [CACACA_site8041]”, the “gcPBM binding intensity (ln)” value was 9.69 ± 0.15.
Turning to “TATTAATACAGACACACACACACACCCAATAAAATA [CACACA_site243]”, the “gcPBM binding intensity (ln)” value amounted to 10.29 ± 0.05.
To “TATACTCATATATAAACACACAAAAAAAAAAAAAAA [CACACA_site5165]” belongs 8.72 ± 0.45.
For “AAATGGAAAAGGTGTACACAAAAAAAAGGGAAAAGC [CACACA_site5331]”, the “gcPBM binding intensity (ln)” value is 9.37 ± 0.5.
“GTGTAAATATAATTAGTTTCACAAAACAAATATTTA [CACACA_negctrl_site717]”: the “gcPBM binding intensity (ln)” value was 8.61 ± 0.42.
Take “GAAATGGGTAAACATACACACACACCGATATATATA [CACACA_site8610]”: the “gcPBM binding intensity (ln)” value worked out at 9.87 ± 0.23.
Turning to “AAAAAAAAAAGACACACACACATAGACCTCCAATAG [CACACA_site7646]”, the “gcPBM binding intensity (ln)” value was 9.79 ± 0.25.
To “TATATAAATAGACACACACACACATATAAATAAATA [CACACA_site7855]” belongs 10 ± 0.34.
Regarding “GGTATACGCAAGTATACACACATATATATATATATA [CACACA_site3240]”, the “gcPBM binding intensity (ln)” value turned out to be 10.01 ± 0.042.
As for “CATATTTGGAAACACACACACATATTTATATATATA [CACACA_site3569]”, the “gcPBM binding intensity (ln)” value is 9.62 ± 0.38.
To “CACACGCACAGACACACACACACACGGATATAAATA [CACACA_site6301]” belongs 10.2 ± 0.38; to “GAATTATATACTTATTGTACAAAAAAAAAAAAAAAA [XGTACX_site3193]”, 8.36 ± 0.4.
Consider “AAAAAAAAAAGACACACACACACATAAATATAAATA [CACACA_site6215]”, for which the “gcPBM binding intensity (ln)” value came out at 10.2 ± 0.42.
On to “TATATACATACATATACACACATATATATATATATA [CACACA_site401]”, for which the “gcPBM binding intensity (ln)” value came to 9.72 ± 0.21.
Take “TATATATACATATACACACATACGTACATACATATA [CACACA_site3585]”: the “gcPBM binding intensity (ln)” value stood at 9.13 ± 0.39.
With “CACAAACAAAAACACACACACACACCGACAAAAATG [CACACA_site5362]”, the “gcPBM binding intensity (ln)” value is 10.24 ± 0.092.
Turning to “AAAAAAAAAAAACACACACACACACCCAAATATATA [CACACA_site150]”, the “gcPBM binding intensity (ln)” value is 10.22 ± 0.028.
Take “ATTATGTGCCAATACACACACACATATATATATATA [CACACA_site468]”: the “gcPBM binding intensity (ln)” value stood at 10.38 ± 0.078.
Consider “CACAAGAAAATTCACACACACACATATATATATATA [CACACA_site3880]”, for which the “gcPBM binding intensity (ln)” value amounted to 10.2 ± 0.14.
With “AACACCCAAAAACACACACACATACATACATACATA [CACACA_site4411]”, the “gcPBM binding intensity (ln)” value was determined as 9.8 ± 0.23.

Values taken from the supplement of paper PMC11417369.
